PostGolgi yeast: phenotypic screen on post-Golgi transport, primary screen. post-Golgi transport phenotypic cell assay. inhibition, % at 10 µM. hit rate 0.9% among 98,000;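 also: yeast cells grown in 1536-well plates; yeast grown about 18 h at 30C before absorbance read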
EphB4 ephrin blk: EphB4-ephrin-B2 interaction antagonists, primary screen, biochemical, TNYL-RAW peptide probe, fluorescence polarization; EphB4 LBD / TNYL-RAW-Alexa532 peptide; hit rate 0.15% among 97,000; Ephrin type-B receptor 4 (Homo sapiens), P54760; inhibition, % at 7 µM; AID 720, 2007;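 active = inhibition above the screen-wide mean inhibition plus 3 SD, cut at about 15% in these data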;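 also: 0% = DMSO wells and 100% = excess unlabeled TNYL-RAW peptide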
PostGolgi ctrl: growth inhibition of yeast control strain, primary screen, counter-screen for post-Golgi transport modulator project; efflux-deficient yeast background strain, growth absorbance A615, 16 h; inhibition, % at 10 µM; hit rate 5% among 98,000
Calb biofilm kill: clotrimazole potentiators killing Candida biofilms, primary screen, with clotrimazole, Alamar Blue; C. albicans biofilm + clotrimazole; inhibition, % at 6 µM; hit rate 0.14% among 85,000;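 active = inhibition above 20%; inactive = inhibition below 20%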;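 also: preformed 24 hr biofilms exposed to compound for 48 hr; 0% = biofilm without compound and 100% = blank killed by clotrimazole plus chlorhexidine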
An asterisk follows results filed as active; . = not tested or not shown. Compounds with a hit are over-represented: about 5.2% of the library has one in this group of screens. Rule as the data show it, unless noted: active = inhibition above about 30%; inactive = the rest.

SMILES | PostGolgi yeast | EphB4 ephrin blk | PostGolgi ctrl | Calb biofilm kill
O=C(NCCc1ccccc1)C1(c2ccccc2)CC1(Cl)Cl (stereo not drawn) | 5 | 4 | 39* | .
COc1ccc(-c2nnn(CC(=O)N(Cc3ccccc3Cl)C(C(=O)NCC3CCCO3)c3ccco3)n2)cc1OC (stereo not drawn) | 4 | -1 | 1 | .
CCC(C)(C)n1nnnc1C(c1ccc2ncccc2c1)N1CCN(c2nc3ccccc3s2)CC1 (stereo not drawn) | -2 | -2 | 34* | 8
O=C(Nc1cccc([N+](=O)[O-])c1)C12CC3CC(C1)CC(n1cnc([N+](=O)[O-])n1)(C3)C2 | 0 | 9 | 19 | .
Cc1cc(C)nc(SCNC(=O)c2ccc(F)cc2)n1 | 32* | -3 | 13 | 9
CCc1cc2cccc(C)c2nc1SCC(=O)N1CCN(C(=O)c2ccco2)CC1 | -4 | . | 36* | 6
O=C(Nc1cccc(-c2cn3cccnc3n2)c1)c1ccc(Br)o1 | -16 | -5 | 33* | .
COc1ccc(Cl)cc1S(=O)(=O)N1CCN(Cc2ccc3c(c2)OCO3)CC1 | -4 | 6 | 15 | 7
c1csc(C2Nc3cccc4cccc(c34)N2)c1 | -10 | -3 | 32* | .
O=C(CCCSc1nnnn1-c1cccc2ccccc12)c1ccc(F)cc1 | -5 | -5 | 32* | .
CC1CCc2sc3c(c2C1)c1ncnn1c(=O)n3CC(=O)c1ccc(Br)cc1 (stereo not drawn) | . | 3 | . | 5
CC(C)OCCCNC(=O)c1cccs1 | 0 | -3 | 32* | 6
OC(c1ccc(Cl)cc1Cl)C(Cc1cccnc1)n1cncn1 (stereo not drawn) | 45* | -8 | 11 | .
CC1CN(C2CCN(C(=O)c3ccccc3)CC2)CC(C)O1 (stereo not drawn) | 0 | . | 8 | 13
Cc1ccc(C2C(C#N)=C(N)SC(N)=C2C#N)cc1 | -4 | -5 | 40* | 1
Cc1onc(-c2ccccc2)c1C(=O)N1CCCN(C(=O)c2c(-c3ccccc3)noc2C)CC1 | 0 | 3 | 8 | 7
CCOc1cc(/C=C2\C(=O)N(c3nc(-c4ccc(Br)cc4)cs3)N=C2c2ccccc2)ccc1O | 1 | 6 | 31* | 6
COc1ccc(NS(=O)(=O)c2ccc(S(=O)(=O)N3CCCC3)cc2)cc1Cl | -7 | 0 | 17 | .
Cc1cccc(NC(=O)C2CCN(c3nccc(C)n3)CC2)c1 | -3 | 0 | 3 | 5
Cc1cc(Cl)ccc1OC(C)C(=O)Nc1ccccc1N1CCOCC1 (stereo not drawn) | 0 | -3 | 16 | 10
CCOC(=O)C1C(=O)NC(c2ccccc2)=NC1c1ccc(Cl)cc1 (stereo not drawn) | -3 | 1 | 14 | .
Cc1ccc2c(c1)N(CC(=O)NCc1cccs1)C(=O)CO2 | -1 | . | 1 | 7
CCOc1ccc2nc(NC(=O)CS(=O)(=O)c3ccccc3)sc2c1 | -4 | 0 | 51* | 0
CC(C)Sc1nnc(Cn2c(=O)sc3ccccc32)n1-c1ccccc1 | 4 | . | 32* | -8
C=CCn1c(SCC(=O)c2cc(C)n(CCOC)c2C)nc2sc(C)c(C)c2c1=O | -3 | 2 | 4 | .
SMILES | PostGolgi yeast | EphB4 ephrin blk | PostGolgi ctrl | Calb biofilm kill
NS(=O)(=O)c1ccc(CCNc2ncnc3c2c(-c2ccccc2)cn3-c2ccc(F)cc2)cc1 | 10 | 3 | 61* | .
COc1ccc(-n2ccc(-c3nn(-c4cccc(C(F)(F)F)c4)ccc3=O)n2)cc1 | 7 | 10 | 31* | .
O=C(O)C1CCCCC1C(=O)Nc1nc(-c2cccs2)cs1 (stereo not drawn) | -4 | -4 | 2 | 7
COc1ccc(NC(=O)N2CCN(c3cccc(C(F)(F)F)c3)CC2)cc1 | 1 | 3 | 2 | -2
CCOP(=O)(OCC)C(C#N)=C1SCN(c2ccccc2)CS1 | . | -4 | . | 5
O=C(COc1ccc(Br)cc1)N1CCC(c2ccccc2)C1 (stereo not drawn) | -11 | 10 | 4 | -1
O=C(Nc1ccccc1-c1ccccc1)c1ccc(Br)o1 | -2 | -7 | 35* | 8
Cc1ccc(CNC(=O)CCc2nc(-c3cccs3)no2)cc1 | -7 | 7 | 43* | 10
CN(C1CCCCC1)S(=O)(=O)c1ccc(S(=O)(=O)N2CCN(C(=O)c3ccccc3F)CC2)cc1 | 2 | 0 | 14 | 0
CCC1(C)Cc2ccccc2-c2nc(NCCO)n(-c3ccc(C)cc3)c(=O)c21 (stereo not drawn) | 1 | 0 | 35* | 7
O=C1CC(Nc2ccc3ccccc3c2)C(=O)N1Cc1ccccc1 (stereo not drawn) | 0 | -9 | 38* | 5
C=CCSc1nnc2c(n1)OC(c1c(C)[nH]n(-c3ccccc3)c1=O)Nc1ccccc1-2 (stereo not drawn) | 3 | -6 | 40* | .
CCOC(=O)C1CCN(C(c2cc3ccc(C)c(C)c3[nH]c2=O)c2nnnn2C2CCCCC2)CC1 (stereo not drawn) | 13 | 5 | 4 | -2
c1ccc(-c2oc3ncnc(NCCCn4ccnc4)c3c2-c2ccccc2)cc1 | 3 | -2 | 66* | 8

Screening data: PubChem, several laboratories
